Results: PubChem BioAssay AID938 (National Center for Advancing Translational Sciences (NCATS), 2007)
Several values for one entry are separate records, joined by “and”; a condition that tells them apart may be missing. Identical values can stand only once. The campaign covered roughly 73,000 compounds. About 1,800 (2.5%) were called active. Inconclusive results (about 13%) are left out. Calls come from the whole dose curve; as a rule, active = well fitted activation curve with a large enough effect; inconclusive = small, poorly fitted or top-dose-only effect; inactive = no such curve, though single readings can be large or run the other way. Only a selection was taken, and actives are over-represented in it overall. A structure can be active in one record and inactive in another.

Experiment: qHTS Assay for Agonists of the Thyroid Stimulating Hormone Receptor: Activators of Intracellular cAMP Concentrations in Parental HEK 293; note: nearly all actives have a fitted effect of over 55% in size; for activation: % of control where 0% means no effect
Settings: parental HEK293 CNG cAMP sensor, membrane potential fluorescence; series mostly up to 57.1 µM; activation: at the top concentration
Procedure, shortened: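 Counterscreen for endogenous-receptor signalling: CNG-channel HEK 293 cells report cAMP rise by membrane depolarization. After 60 min dye equilibration with 100 uM RO 20-1724, compounds incubated 30 min before bottom-read fluorescence at 590 nm.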
Potency is the fitted concentration of half-maximal effect.

Compound | activation | Potency
C=CCn1c(COc2ccccc2)nnc1SCC(=O)NCC(=O)OCC | -0.938% (inactive) | 
CC(=O)OCC(=O)[C@@]1(O)CC[C@@H]2[C@H]3CCC4=CC(=O)C=C[C@]4(C)[C@]3(F)[C@@H](O)C[C@@]21C | -1.34% [at 25.6 µM] (inactive) | 
CC(C)C(c1nnnn1C1CCCC1)N1CCN(c2ccccc2F)CC1 (stereo unspecified) |  | 15.8 µM (active)
CCOC(=O)N/N=C1/C[C@@H](O)[C@@H](O)[C@@H]2[C@@H]3C(=O)N(CC)C(=O)[C@H]3CC[C@H]12 | 2.56% [at 11.4 µM] (inactive) | 
COc1ccc(CCNC(=O)c2cc3sccc3n2C)cc1OC | 14.3% (inactive) | 
O=C(c1csnn1)N1CCC[C@@]2(CCN(c3cccc(-c4ccccc4)c3)C2)C1 | 3.98% (inactive) | 
S=c1c2[nH]cnc2ncn1CCSc1ncnc2nc[nH]c12 | -1.69% [at 11.4 µM] (inactive) | 
COC(=O)[C@@]1(Cc2ccc(F)cc2)[C@H]2c3cc(C(=O)N4CCCC4)n(C[C@H](O)CO)c3C[C@H]2CN1C(=O)c1ccccc1 | 12.9% (inactive) | 
COc1ccc2c(c1)C(C)=CC(C)(C)N2C(=O)CNCc1ccc2c(c1)OCO2 |  | 25.1 µM (active)
O=C(O)c1ccc(Cl)c(S(=O)(=O)Nc2ccccc2Cl)c1 | 5.29% (inactive) | 
CCc1cccc(C)c1NC(=O)CSc1nnc(-c2ccco2)n1N | 9.32% (inactive) | 
CC1CCCCN1CC(=O)NCc1ccc2c(c1)OCO2 (stereo unspecified) | 10% (inactive) | 
CO[C@@H]1COC(=O)[C@H](Cc2ccccc2)NC(=O)C/C=C\[C@@H](C)[C@H](OC)COC(=O)[C@@H](C)NC(=O)C/C=C\[C@H]1C | 8.45% [at 11.4 µM] (inactive) and -4.16% [at 11.4 µM] (inactive) | 
COc1ccccc1NC(=O)C1=C(C)Nc2nnnn2C1c1cccc(Br)c1 (stereo unspecified) | -0.777% (inactive) | 
C=CC(=O)c1ccc2ccccc2c1 | 8.58% (inactive) | 
CCC(C)(C)NC(=O)C(c1cccn1C)N(Cc1ccc(C)cc1)C(=O)Cn1nnc2ccccc21 (stereo unspecified) |  | 15.8 µM (active)
CCOC(=O)C1CCN(C(=O)Cn2cc(C#N)c3ccccc32)CC1 | -2.07% (inactive) | 
COc1ccc(C)c(Cn2c(-c3nonc3N)nc3ccccc32)c1 |  | 25.1 µM (active)
Cc1nc2c(c(=O)n1Cc1ccco1)c1nc3ccccc3nc1n2Cc1ccccc1 | 27.8% (inactive) | 
Cc1cccc(CC(=O)Nc2c3c(nn2-c2cccc(Cl)c2)CS(=O)C3)c1 (stereo unspecified) |  | 10 µM (active)
CC(C)NC(=O)CCCn1c(=S)[nH]c2cc3c(cc2c1=O)OCO3 | 8.66% (inactive) | 
Cc1ccc(-c2nn(CC(C)(C)C)c3ncnc(N)c23)cc1 | -5.59% (inactive) | 
C#CCC(C(=O)OC)(C(=O)OC)C(C[N+](=O)[O-])c1ccccc1 (stereo unspecified) | -0.955% [at 11.4 µM] (inactive) | 
CO[C@H]1COC(=O)[C@H](Cc2ccccc2)NC(=O)C/C=C\[C@@H](C)[C@H](OC)COC(=O)C/C=C\[C@@H]1C | 25.1% [at 11.4 µM] (inactive) | 

Compound | activation | Potency
COCCn1c(SCC(=O)Nc2cc(Cl)ccc2OC)nc2c(c1=O)SC(C)C2 (stereo unspecified) | 27.1% (inactive) | 
Fc1ccc(OCc2nn3c(Cn4nnc5ccccc54)nnc3s2)cc1 | 9.34% (inactive) | 
COc1ccc(C(=O)CSc2nnc(COc3ccccc3)n2Cc2ccco2)cc1 |  | 15.8 µM (active)
COc1cccc(C(=O)Nc2c3c(nn2-c2cccc(C)c2C)CS(=O)(=O)C3)c1OC | 17.4% (inactive) | 
Cc1ccc(C(=O)Nc2nnc(-c3ccncc3)s2)o1 | -13.3% (inactive) | 
Cc1cccc2cc(CN(Cc3cccs3)C(c3nnnn3C3CCCC3)C(C)C)c(=O)[nH]c12 (stereo unspecified) | 20.4% (inactive) | 
CCOc1ccc(C(CC(=O)O)NC(=O)COc2ccccc2)cc1 (stereo unspecified) | 22.8% (inactive) | 
Cc1nc2nc[nH]n2c(=O)c1NC(=O)c1cccc(OCC(C)C)c1 | 4.26% (inactive) | 
O=C(NCc1ccco1)c1cccn2c(=O)c3cc(Br)ccc3nc12 | 5.6% (inactive) | 
CCc1nc(Nc2ccc3nccnc3c2)c2oc3ccccc3c2n1 | 3.36% (inactive) | 
CN1CCC2(CC1)CCN(S(=O)(=O)c1ccccc1)CC2 |  | 3.98 µM (active)
CCOC(=O)c1cc2occc2n1CC(=O)N1CCN(C(=O)c2ccco2)CC1 | -0.0256% (inactive) | 
CSc1nnc(CNC(=O)c2ccccc2)n1-c1ccc(F)cc1 | -1.99% (inactive) | 
CC(=O)NC(C)c1nc2ccccc2n1Cc1ccccc1F (stereo unspecified) | 11.7% (inactive) | 
CCc1ccc2oc(=O)cc(CN3CCCCC3C)c2c1 (stereo unspecified) |  | 25.1 µM (active)
Cc1ccc(S(=O)(=O)N2CC(=O)Nc3ccccc32)cc1C | -6.15% [at 11.4 µM] (inactive) | 
CCCC(=O)Nc1ccccc1N1CCN(C(=O)c2ccccc2)CC1 |  | 15.8 µM (active)
Cc1cc(C)c2[nH]c(=O)c(C(c3nnnn3Cc3ccc4c(c3)OCO4)N3CCCC3)cc2c1 (stereo unspecified) | 26.5% (inactive) | 
CCOC(=O)[C@]1(C(/C=C/c2ccco2)NC(=O)OC)CCCC1=O (stereo partly specified) | 0.322% [at 11.4 µM] (inactive) | 
Cc1cc(N2CCN(Cc3ccc4c(c3)OCO4)CC2)n2ncnc2n1 | 7.27% (inactive) | 
CN1CCc2nc(-c3ccccc3)c(-c3ccccc3)cc2C1 | 0.173% [at 11.4 µM] (inactive) | 
Cn1cccc1C1(C(F)(F)F)NCCNC1=O (stereo unspecified) | 7.67% (inactive) | 
CCCC[C@@H]1C[C@H]1C(NC(=O)c1ccco1)c1ccc(C(=O)OC)cc1 (stereo partly specified) |  | 25.1 µM (active)
Cc1noc(C)c1CSc1nc2cc(S(=O)(=O)N3CCOCC3)ccc2o1 | 0.104% (inactive) | 

Compound | activation | Potency
O=C(Nc1ccc2c(c1)OCCO2)c1ccncc1 | 9.97% (inactive) | 
CC(C)(C)NC(=O)c1cc(NC(=O)c2ccco2)cc(NC(=O)c2ccco2)c1 | 2.66% (inactive) | 
O=C(Cn1nc(C(F)(F)F)c2c1CCC2)NCc1ccc(F)cc1 | 14.7% (inactive) | 
O=C1c2ccccc2C(O)N1Cc1ccccc1Cl (stereo unspecified) | 3.64% (inactive) | 
Fc1ccc(-c2nnc3sc(-c4ccc5c(c4)OCO5)nn23)cc1 | 23.4% (inactive) | 
Cc1ccc(C)c(N2CCN(C(=O)CCc3nc4ccccc4[nH]3)CC2)c1 | 1.94% (inactive) | 
N#CC1=C(SCc2ccccc2)NC(=O)C(C#N)C12CCCC2 (stereo unspecified) |  | 31.6 µM (active)
O=C(NC(=O)c1ccc(Cl)c(Cl)c1)OC1CCS(=O)(=O)C1 (stereo unspecified) | 17.7% (inactive) | 
c1ccc(-c2cc(-c3nnc4sc(-c5ccccn5)nn34)[nH]n2)cc1 |  | 25.1 µM (active)
CCOC(=O)c1sc(NC(=S)n2cc(C)cn2)c(C(=O)OCC)c1C | 4.01% (inactive) | 
Cc1cccc(C2c3c(n(C)c(=O)n(C)c3=O)N=C3c4ccccc4C(=O)C32)c1 (stereo unspecified) | -19.4% (inactive) | 
CCC(c1nnnn1Cc1ccco1)N(CCc1ccccc1)Cc1cc2cccc(C)c2[nH]c1=O (stereo unspecified) |  | 12.6 µM (active)
COC(=O)C(C(=O)OC)[C@@H]1CCCC(=O)C1 | 4.23% [at 11.4 µM] (inactive) | 
CCOc1ccc(Nc2oc(Cc3ccccc3)nc2C#N)cc1 |  | inactive
O=C(Nc1ccccc1N1CCN(c2ccccc2)CC1)c1cccc(F)c1 |  | 3.98 µM (active)
Cn1cccc1C(=O)N1CCC[C@@]2(CCN(Cc3nccs3)C2)C1 | 1.41% (inactive) | 
COC(=O)CSC1=C(C#N)C(c2ccccc2OC)C(C(=O)OC)C(=O)N1 (stereo unspecified) | -3.31% [at 11.4 µM] (inactive) | 
c1ccc2nc(C3=NCCN3)cnc2c1 | -2.21% (inactive) | 
Cc1ccc(NC(=O)CSc2nnc(-c3cnccn3)n2Cc2ccco2)cc1C | 0.776% (inactive) | 
COc1ccccc1CNc1ncncc1-c1cccnc1 | 3.51% (inactive) | 
COc1ccc(CNc2ncncc2-c2ccccc2OC)c(OC)c1 |  | 25.1 µM (active)
O=C(Nc1ccccc1N1CCN(C(=O)c2ccccc2)CC1)c1ccc2c(c1)OCO2 | 6.57% (inactive) | 
Cc1ccc(-c2nnn(CC(=O)N(CCO)C(C(=O)NC(C)(C)C)c3ccncc3)n2)cc1 (stereo unspecified) | 9.77% (inactive) | 
CCCCn1c(SCC(=O)NCC2CCCO2)nc2ccc(N3CCOCC3)cc2c1=O (stereo unspecified) | 2.7% (inactive) | 

Compound | activation | Potency
COc1ccc(CCN2CNc3c(c(=O)n(C)c(=O)n3C)C2)cc1OC | 1.78% (inactive) | 
Cc1ccc(N2CCN(S(=O)(=O)c3ccc(F)cc3)CC2)c(C)c1 | 12.7% (inactive) | 
O=C(COc1ccc2c3c(c(=O)oc2c1)CCC3)NC1CCCCC1 | 25.1% (inactive) | 
C[C@@H]1/C=C\CC(=O)OC[C@H]2O[C@@H](C=C[C@@H]2O)[C@H](C)/C=C\CC(=O)OC[C@H]2O[C@H]1C=C[C@@H]2O | -6.65% [at 11.4 µM] (inactive) | 
Fc1ccccc1C(c1nnnn1Cc1ccc2c(c1)OCO2)N1CCN(Cc2ccccc2)CC1 (stereo unspecified) | -1.23% (inactive) | 
O=c1c2ccccc2nnn1CSc1nc2sc3c(c2c(=O)n1CC1CCCO1)CCC3 (stereo unspecified) | 24.9% (inactive) | 
COCc1nnc(NC(=O)CS(=O)(=O)Cc2ccccc2)s1 | 0.984% (inactive) | 
CCc1ccc(-c2nnn(Cc3nc4ccccc4s3)n2)cc1 |  | 15.8 µM (active)
COc1ccc(-c2nc3cnc(N(C)C)nc3n(Cc3cccs3)c2=O)cc1 | 2.64% (inactive) | 
CC(Cc1ccccc1)C(=O)N(C)Cc1ccccc1 (stereo unspecified) | 16.5% (inactive) | 
COc1ccc(NC(=O)CSc2nnc(-c3cccs3)n2Cc2ccco2)cc1OC | 5.77% (inactive) | 
O=C1[C@H]2[C@H]3[C@H](O)[C@H](O)C/C(=N/OCc4ccccc4)[C@H]3CC[C@@H]2C(=O)N1Cc1ccccc1 | -2.25% [at 11.4 µM] (inactive) | 
N#CCCN1CCN(S(=O)(=O)c2ccc(S(=O)(=O)NC3CC3)cc2)CC1 | 2.86% (inactive) | 
c1ccc(CSc2nnc(-c3ccco3)n2Cc2ccccc2)cc1 |  | 15.8 µM (active)
CC(C)[C@@H](OCc1ccccc1)[C@H](C)/C=N\OC[C@@H](C)[C@H](OCc1ccccc1)C(C)C | 2.03% [at 11.4 µM] (inactive) | 
CO[C@H]1COC(=O)[C@@H](C)NC(=O)C/C=C\[C@@H](C)[C@H](OC)COC(=O)C/C=C\[C@@H]1C | 2.45% [at 11.4 µM] (inactive) | 
COCCCNC(=O)CSc1nc2ccc(N3CCOCC3)cc2c(=O)n1CCc1ccccc1 | 3.65% (inactive) | 
Cc1ccc(/C(=C/CN2CCCC2)c2ccccn2)cc1 |  | inactive and 25.1 µM (active)
Cc1noc(C)c1-c1nc(Nc2ccccc2)c2ccccc2n1 | -3.31% (inactive) | 
O=C(Nc1nc(-c2ccc3c(c2)OCO3)cs1)c1ccncc1 |  | 20 µM (active)
CC1CN(C2CCCCC2)c2nc3c(c(=O)n(C)c(=O)n3C)n2C1 (stereo unspecified) | -0.0916% (inactive) | 
O=C(CSc1nnc(-c2ccoc2)o1)N1CCOCC1 | -3.67% (inactive) | 
C[C@H]1CC[C@H](C(=O)O)N[C@@H]1c1ccc(C#Cc2ccccc2)cc1 | 0.689% [at 11.4 µM] (inactive) | 
COc1ccc(NC(=O)N2CC3(CCN(C(=O)c4cccn4C)CC3)C2)cc1 | 5.6% (inactive) | 
